In the library only some 2.3% were active in any assay of this set; here they are far more common.
CHRM1 antagonist – human M1 muscarinic receptor antagonists, primary screen, CHO-K1 cells, Fluo-8 calcium fluorescence, 1536-well | inhibition, % at 3 µM | Muscarinic acetylcholine receptor M1 (Homo sapiens), P11229 | AID 588852, 2011 | actives 1.3% (n = 360,000) | CHO-K1 hM1, ACh EC80 antagonist;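 active means percent inhibition above its own plate's cutoff, namely the mean of that plate's compound wells plus 3 SD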;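 further: peak over basal fluorescence ratio during 140 s after agonist addition; 0% = ACh EC80 plus DMSO and 100% = DMSO alone without agonist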
Target sequence (P11229 whole entry, looked up): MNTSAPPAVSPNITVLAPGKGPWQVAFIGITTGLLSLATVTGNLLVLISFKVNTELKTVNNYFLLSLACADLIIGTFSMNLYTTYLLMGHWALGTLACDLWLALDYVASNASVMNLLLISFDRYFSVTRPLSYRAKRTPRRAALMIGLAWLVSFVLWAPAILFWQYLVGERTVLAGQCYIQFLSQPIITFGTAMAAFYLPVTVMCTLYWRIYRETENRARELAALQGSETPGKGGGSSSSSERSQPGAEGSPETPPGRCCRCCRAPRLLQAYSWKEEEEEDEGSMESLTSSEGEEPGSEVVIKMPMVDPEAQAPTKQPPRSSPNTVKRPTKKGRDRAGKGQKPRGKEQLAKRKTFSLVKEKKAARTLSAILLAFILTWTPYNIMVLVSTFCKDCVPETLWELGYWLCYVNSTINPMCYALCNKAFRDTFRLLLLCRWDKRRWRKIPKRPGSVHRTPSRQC
CHRM1 agonist – human M1 muscarinic receptor agonists, primary screen, Fluo-8 calcium fluorescence, CHO-K1 cells, HTS; actives 0.33% (n = 360,000); activation, % at 3 µM; Muscarinic acetylcholine receptor M1 (Homo sapiens), P11229; CHO-K1 hM1, agonist mode; 0% DMSO, 100% acetylcholine EC100; AID 588814, 2011;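 active means activation above the run's mean compound activation plus 3 SD, cut at about 16% in these data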;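 further: peak over basal fluorescence ratio within a 140 s kinetic read after compound addition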
CHRM1 PAM – human M1 muscarinic receptor positive allosteric modulators, primary screen, CHO-K1 cells, Fluo-8 calcium fluorescence, 1536-well; Muscarinic acetylcholine receptor M1 (Homo sapiens), P11229; CHO-K1 hM1, ACh EC20; 0% = ACh EC20, 100% = maximal ACh; activation, % at 3 µM; actives 0.088% (n = 360,000); in the data active means activation above about 19%, passing the limit was not always enough
M1 ag parental – counter-screen for M1 agonists: effect in parental CHO-K1 cells; Fluo-8 calcium fluorescence; scaled to maximal ATP response, vehicle zero; actives 0.48% (n = 360,000); activation, % at 3 µM; AID 602248, 2012; in the data active means activation above about 15%;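 further: untransfected CHO-K1 host cells lacking M1 receptor as counterscreen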
CHO-K1 Ca antag – counter-screen for M1 antagonists: effect in parental CHO-K1 cells | inhibition, % at 3 µM | AID 602250 | ATP-induced calcium, Fluo-8 fluorescence | actives 0.6% (n = 360,000);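 active means inhibition above a per-plate cutoff, the plate's mean sample inhibition plus 3 SD, cut at about 24% in these data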;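 further: 0% = DMSO plus EC80 ATP and 100% = DMSO alone without ATP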
M1 PAM parental – nonselective calcium activators in parental CHO-K1 cells, primary screen, counter-screen for M1 PAM project, cell-based, Fluo-8 calcium fluorescence, full deck, 1536-well. ATP EC20; 0% at ATP EC20, 100% at ATP max. activation, % at 3 µM. actives 0.02% (n = 360,000);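 active means activation above the run cutoff, the mean activation of all test compounds plus 3 SD, cut at about 40% in these data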;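 further: peak over basal fluorescence ratio in a 140 s read after ATP addition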
* hit, by the source's call.

SMILES | CHRM1 antagonist | CHRM1 agonist | CHRM1 PAM | M1 ag parental | CHO-K1 Ca antag | M1 PAM parental
COc1ccc(N)c2c1C(=O)c1ccccc1C2=O | -3 | -4 | 7 | 0 | 1 | -14
OCC1(Cc2ccccc2)CCN(CCCC2CCCC2)CC1 | 34* | -5 | -21 | 5 | -5 | 4
COC(=O)c1ccc(NC(=O)Nc2ccc([N+](=O)[O-])cc2)cc1 | 24 | 4 | -11 | 16* | 20 | -6
COc1ccc(S(=O)(=O)N2CCC(C(=O)NN3CCCCC3)CC2)cc1 | -18 | 1 | 12 | 1 | 3 | 12
C(=NN1CCCCCC1)c1ccc2c(c1)OCO2 | -13 | -6 | 1 | 0 | -23 | 19
Cc1c(N2C(=O)/C(=C\C3CC=CCC3)SC2=S)c(=O)n(-c2ccccc2)n1C (stereo not drawn) | 62* | -8 | -26 | 1 | -6 | -7
COc1ccc(C(=O)NC(=S)Nc2ccc(S(N)(=O)=O)cc2)cc1 | -8 | -9 | 14 | 0 | 5 | 3
O=C(CN1CCN(S(=O)(=O)c2ccccc2)CC1)Nc1ccccc1C(=O)NC1CC1 | 13 | -4 | -6 | 7 | -18 | 13
CN(CC(=O)Nc1ccccc1Br)C(=O)c1ccccc1OCc1ccccc1Cl | -8 | -2 | 10 | 0 | -11 | 12
OCCN1CCN(c2ncnc3c2ncn3[C@H]2CN(Cc3cccnc3)C[C@@H](CO)O2)CC1 | -10 | -3 | 4 | 0 | 27* | -11
Cc1ccn2c(=O)c(NC(=O)COc3ccccc3)c(C)nc2c1 | -15 | -1 | 13 | 0 | 20 | -3
O=C(NCc1ccco1)Nc1ccc([N+](=O)[O-])cc1 | 8 | -1 | -8 | 6 | -19 | 13
COc1ccc(N2CC(NC(=O)N3CCN(c4ccccc4)CC3)CC2=O)cc1 (stereo not drawn) | -6 | -3 | 4 | 16* | -5 | 20
CCOC(=O)c1sc(=S)n(-c2ccccc2)c1C | 8 | -7 | -11 | 2 | 1 | 1
CSc1ncnc2c1ncn2CCCN1CCN(c2ncccn2)CC1 | 31* | -9 | -16 | 1 | -1 | -10
CCc1ccccc1NC(=O)Nc1cc(F)ccc1F | -4 | -9 | 2 | 25* | 13 | 6
COc1ccc(NC(=O)CCCNC(=O)Cn2cnc3sc(C)c(C)c3c2=O)c(OC)c1 | 22* | 0 | -9 | 0 | -4 | -24
COc1ccc(C(C(=O)NC(C)(C)C)N(CCC(C)C)C(=O)CCC(=O)Nc2cc(C)on2)cc1 (stereo not drawn) | -26 | -2 | 30* | -1 | -6 | 8
Cc1c(C(=O)OCCN2CCCCC2)oc2ccccc12 | 92* | -4 | -21 | 0 | -6 | 19
Cc1cccc(C(=O)NC(=S)NNC(=O)c2ccc(Cl)cc2)c1 | 37* | 93* | -29 | 110* | 48* | -16
Fc1ccc(NC(=S)NC2CCN(Cc3ccccc3)CC2)cc1 | 7 | -7 | -9 | 5 | -6 | 3
O=C(NC(=S)NNC(=O)c1ccccc1O)c1ccc(F)cc1 | 2 | 33* | -9 | 30* | 0 | 6
O=C(NC(NNc1ccc([N+](=O)[O-])cc1)(C(F)(F)F)C(F)(F)F)c1ccc(Cl)cc1 | 34* | 2 | -13 | 9 | 21 | -9
O=C1CCC(c2ccccc2)(C2CCN(Cc3ccccc3)CC2)C(=O)N1 (stereo not drawn) | 98* | -6 | -24 | 0 | -4 | 7
CCN(CC)c1ccc(/C=C2/C(=O)c3ccc(C(=O)O)cc3C2=O)cc1 | 76* | 186* | -27 | 62* | 56* | -10
SMILES | CHRM1 antagonist | CHRM1 agonist | CHRM1 PAM | M1 ag parental | CHO-K1 Ca antag | M1 PAM parental
COCCNC(=O)C1CCCN(S(=O)(=O)c2c(C)noc2/C=C/c2cccs2)C1 (stereo not drawn) | -7 | 0 | 5 | 3 | -13 | 0
O=C(c1ccc2c(c1)OCO2)C1CCCN(Cc2c(F)ccc(F)c2F)C1 (stereo not drawn) | 88* | -6 | -24 | -1 | -19 | 10
NS(=O)(=O)c1ccc(NC(=O)Nc2ccc(Cl)cc2)cc1 | 11 | -1 | -7 | 1 | 28* | -10
CN(Cc1ccccc1)S(=O)(=O)c1ccc2c(c1)n(C)c(=O)c(=O)n2C | -14 | -4 | 7 | 0 | 0 | 12
CNS(=O)(=O)c1cccc(C(=O)NCC(c2cccs2)N(C)C)c1 (stereo not drawn) | -3 | -5 | -2 | 1 | -9 | 20
CCOC(=O)c1sc(NC(=O)CSc2ncn[nH]2)c(C#N)c1C | 7 | 0 | 4 | 18* | 3 | 22
Cc1ccc(N(Cc2ccco2)C(=O)c2ccc(N3CCCCC3)c([N+](=O)[O-])c2)cc1 | 7 | -4 | -6 | -1 | 25* | -15
COc1cccc(N(C(=O)c2snc(C(N)=O)c2N)C(C(=O)NCC2CCCO2)c2ccc(F)cc2)c1 (stereo not drawn) | -15 | -1 | 10 | 3 | -25 | 29
O=C1c2cc3c(cc2CCC1c1ccc2c(c1)OCO2)OCO3 (stereo not drawn) | -14 | -2 | -3 | 1 | -16 | 0
COc1cccc(CN2CCC2(C)C(=O)Nc2cccc3cccnc23)c1F (stereo not drawn) | -8 | -1 | 10 | -1 | -9 | 10
COc1ccc(C(=O)N/C(=C/c2ccc(Cl)cc2)C(=O)Nc2ccc(C(=O)O)cc2)cc1 | 1 | -2 | 2 | 0 | 25* | -32
CCCC(=O)Nc1ccccc1-c1nnc(SC)[nH]c1=O | 1 | -1 | 7 | 0 | 28* | 5
Cn1c(=O)c2[nH]c(Cc3cccc4ccccc34)nc2n(C)c1=O | -6 | 2 | 0 | 1 | -13 | 13
CN(CCc1ccccc1)C(C(=O)Nc1ccc2c(c1)OCCO2)C1CC1 (stereo not drawn) | -13 | -4 | -13 | 2 | -11 | 24
CCOC(=O)c1cc(C)n(CCCN2CCOCC2)c1C | 35* | -7 | -19 | 1 | -11 | -5
COCCNC(=O)Cn1c(=O)n(CCCC(=O)NCc2ccc3c(c2)OCO3)c(=O)c2sccc21 | -5 | -2 | 1 | 0 | -8 | 11
CCCCCCn1c(=O)n2n(c1=O)C[C@]1(OC(=O)NCc3ccccc3)CN(S(=O)(=O)c3ccc(C)cc3)C[C@]1(O)C2 | 0 | -4 | 1 | 0 | -7 | 2
Cc1ccccc1CN(C)C(C)C(=O)Nc1ccccc1F (stereo not drawn) | -4 | -3 | 7 | 19* | -5 | 18

Screening results: PubChem BioAssay, The Scripps Research Institute Molecular Screening Center
